# Screens: PubChem, several laboratories
# PfHsp90 yeast 2 = growth inhibition of yeast expressing Plasmodium Hsp90; inhibition, % at 9.4 µM; S. cerevisiae expressing PfHsp90, BacTiter-Glo ATP, 48 h; yeast lacking PDR1 and PDR3 efflux regulators; 0.32% of 310,000 active;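 active = every replicate shows inhibition above about 80%, whatever the replicate mean, limit read from the data; inconclusive = mean inhibition reaches the set limit but some replicate falls short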;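 note: 0% = DMSO neutral controls and 100% = 20 µM radicicol positive controls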
# tim10-1 inh = growth inhibitors of tim10-1 mutant yeast; S. cerevisiae tim10-1 ts strain growth, BacTiter-Glo, 24 h; inhibition, % at 20 µM; 2.2% of 330,000 active; AID 463190;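 active = inhibition of at least 40%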;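 note: mutant grown at 25 °C; 0% = DMSO wells with yeast and 100% = wells holding no yeast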
# tim23-1 inh = tim23-1 yeast growth inhibition; S. cerevisiae tim23-1 growth, BacTiter-Glo luminescence, 24 h; inhibition, % at 20 µM; 1.3% of 330,000 active; AID 463212;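 active = growth inhibition of the mutant yeast at or above 50%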;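 note: temperature-sensitive mutant grown at 25 °C; plate controls were DMSO-treated mutant yeast for no effect and medium wells lacking yeast for full effect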
# TIM10 inh = growth inhibitors of TIM10 yeast strain | S. cerevisiae TIM10 strain growth, BacTiter-Glo luminescence, 24 h | inhibition, % at 10 µM | 1.4% of 330,000 active | AID 463195;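 active = inhibition of 40% or more at the single tested concentration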;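 note: wild-type TIM10 isogenic control strain grown at permissive 25 °C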
# SKKanGAS inh = blocks kanamycin growth of S. pyogenes SKKanGAS strain. BacTiter-Glo, 6 h. inhibition, % at 7.5 µM. 1.3% of 300,000 active;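 active = mean replicate score, as percent of positive control median, at least 50; inconclusive = mean below 50 but one replicate at or above 50; inactive = mean and every replicate below 50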;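 note: strain carries kanamycin resistance gene driven by streptokinase promoter and grows in 40 µg/ml kanamycin; loss of luminescence reflects streptokinase promoter inhibition or plain growth inhibition; 0% = median of DMSO wells and 100% = positive control at its reference dose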
# NALP1 inh = blocks the NALP1 inflammasome reconstituted in yeast; 0.61% of 280,000 active; AID 2071; S. cerevisiae NALP1/ASC/caspase-1 growth, X-gal OD620, 72 h; inhibition, % at 10 µM; in the data active = inhibition mostly above about 24%, no sharp cut-off; inactive = mostly below about 32%
# tim23-1 conf = tim23-1 yeast growth inhibition, confirmed; shares compounds with tim23-1 inh; S. cerevisiae tim23-1 growth, BacTiter-Glo luminescence, 24 h; 83% of 4,400 active; AID 463218; inhibition, % at 20 µM;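 active = inhibition above about 39% in either of two replicate wells at 20 µM, limit read from the data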;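 note: temperature-sensitive tim23-1 mutant grown at 25 °C; 0% = DMSO wells with yeast and 100% = medium wells without yeast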
# The depositor's hits bear a star; ? = inconclusive; nt = not tested or not shown. The list is not random: actives were taken first. Their share in the collection is about 4.8%.
SMILES,PfHsp90 yeast 2,tim10-1 inh,tim23-1 inh,TIM10 inh,SKKanGAS inh,NALP1 inh,tim23-1 conf
Clc1ccc2nc(-c3ccccc3)cn2c1,0,-10,52*,6,5,-1,24
Cc1cccc(Nc2nc(-c3cccs3)cs2)n1,0,6,44,30,7,6,nt
O=C(NCCc1csc(-c2cccnc2)n1)c1ccc(Cl)cc1,23,-9,4,-25,-5,2,nt
Cn1c(C=O)c(C#CC(C)(C)O)c2ccccc21,7,29,61*,38,nt,nt,60*
CS(=O)(=O)N1CCc2cc(C(=O)N3CCN(c4cccc(Cl)c4)CC3)ccc21,-1,31,28,8,13,14,nt
Cc1csc2nc(O)c(C(=O)NCCC3=CCCCC3)c(=O)n12,14,34,66*,35,43,nt,44*
O=C(OCC(=O)C12CC3CC(CC(C3)C1)C2)c1ccc(O)cc1,99*,-6,63*,-3,nt,nt,61*
Cc1cc(C(=O)Nc2ccc(Br)cn2)sc1C,43,0,64*,11,nt,nt,68*
CC(/C=N/NC(=O)c1cccs1)=C\c1ccco1,3,6,64*,23,-9,-3,71*
Cc1ccc(/C=C2/NC(=O)N(Cc3ccccc3)C2=O)o1,7,25,68*,2,6,32,58*
COc1cc(/C=N/NC(=O)c2cccnc2)ccc1OC(=O)c1ccco1,-15,9,3,13,10,-1,nt
Cc1[nH]c2ccccc2c1C(=O)/C=C/c1ccccc1,30,27,64*,14,-3,-3,56*
O=C(Nc1ccc(Oc2ccccc2)cc1)C1CCN(c2ncccn2)CC1,2,13,-15,8,1,17,nt
COc1ccc(C(=O)CC(=O)c2ccccc2O)cc1,-31,4,50*,7,24,15,52*
N/C(=N\OC(=O)c1cccs1)c1cccnc1,6,-22,5,10,0,8,nt
O=C(c1ccco1)N(Cc1cccc([N+](=O)[O-])c1)c1ccc(Br)cc1,0,24,25,13,1,1,nt
Cc1cc(C(=O)CCl)c(C)n1CCc1ccc(Cl)cc1,-11,4,55*,0,-21,-8,53*
COc1ccccc1[C@H]1C(c2ccc(F)cc2)=NN(c2ccccc2)[C@@H]1CO,-3,22,55*,12,nt,nt,39
O=C(NC1CCCCC1)C(c1ccncc1)N(Cc1ccc(F)cc1)C(=O)c1ccccn1 (stereo unspecified),-9,2,4,-13,0,22,nt
COc1ccc(C(=O)Nc2cccc(C(=O)NCc3ccccc3)c2)cc1,nt,-1,3,13,-1,-7,nt
O=C(/C=C/c1ccco1)Nc1scc(-c2ccccc2)c1C(=O)O,49,-11,55*,9,14,-9,46*
CCn1cc(C(=O)O)c(=O)c2cc(F)c(N3CCNCC3)nc21,-4,nt,nt,nt,nt,nt,nt
CC(=O)c1cccc(NC(=O)c2cccc(NC(=O)c3ccco3)c2)c1,13,-6,-22,-8,-6,30,nt
CCOC(=O)C1CCN(C(=O)c2cc3cc4ccc(C)cc4nc3o2)CC1,6,16,58*,21,-6,13,59*
O=C(O)c1cccc(-c2ccc(/C=N/n3cnc4sc5c(c4c3=O)CCCC5)o2)c1,nt,29,52*,0,8,nt,22
SMILES,PfHsp90 yeast 2,tim10-1 inh,tim23-1 inh,TIM10 inh,SKKanGAS inh,NALP1 inh,tim23-1 conf
CCOc1cc(/C=C2\COc3ccccc3C2=O)ccc1OCC(=O)N(C)C,-87,30,54*,34,4,23,53*
CC(C)(C)c1ccc(NC(=O)CSc2n[nH]c(=O)n2-c2cccnc2)cc1,-9,-6,0,-6,-18,8,nt
Cc1nc2cc(C(=O)OCC(=O)Nc3cccc(Cl)c3)ccc2n1-c1ccccc1,49,12,53*,16,19,32,30
Cc1[nH]n(-c2nc(-c3ccccc3)cc(=O)[nH]2)c(=O)c1CCO,0,2,87*,6,-1,-22,12
COc1ccc(C(=O)Nc2nc3ccccc3s2)c(OC)c1,58,33,63*,20,53*,nt,75*
COc1ccccc1NS(=O)(=O)c1cc(C(=O)NCC2CCCO2)ccc1C (stereo unspecified),-44,0,6,5,-1,nt,nt
COc1ccc(-n2c(C)cc(C(=O)CN3C(=O)c4ccccc4C3=O)c2C)cc1,16,5,-3,14,6,16,nt
CCOC(=O)N1CCN(S(=O)(=O)CCNC(=O)c2cccc(OC)c2)CC1,nt,19,-127,2,1,nt,nt
O=c1c(-c2ccccc2)c1-c1ccccc1,nt,16,58*,-14,1,5,-11
CC1=C(C(=O)O)N2C(=O)C(NC(=O)c3nn(C)cc3Cl)C2SC1 (stereo unspecified),16,-11,-7,-9,-3,3,nt
Cc1cc(Nc2ccccc2)nn1C(=O)c1ccccc1,-17,0,51*,30,-3,53,52*
CS(=O)(=O)N1CCC(C(=O)Nc2cc(Cl)c(Cl)cc2Cl)CC1,-17,6,-1,12,-1,34,nt
COc1cc(C[C@@H](CO)[C@H](CO)Cc2ccc(O)c(OC)c2)ccc1O,nt,5,0,-7,-2,nt,nt
Cc1ccc(S(=O)(=O)N2CCN(CC(=O)Nc3ccccc3C(=O)NC3CC3)CC2)cc1,nt,14,-1,4,nt,nt,nt
CCc1ccc(NC(=O)c2ccccc2SC)cc1,nt,8,29,9,8,5,nt
CCc1[nH]nc2c1C(c1ccc(C)o1)C(C#N)=C(N)O2 (stereo unspecified),nt,-2,-2,-3,-3,-2,nt
COc1ccc(CNC(=S)Nc2ccccc2)cc1Cl,2,14,65*,29,2,-22,35
CN1C(=O)/C(=C/c2ccc(C(=O)Nc3ccc(O)cc3C(=O)O)cc2)SC1=S,-4,19,24,27,17,12,nt
COc1ccc(/C=N/NC(=O)c2ccn[nH]2)cc1CSc1ccccn1,-13,0,-4,-1,4,-1,nt
COc1ccc(CCNC(=O)/C=C/c2ccco2)cc1OC,-9,-7,9,1,-1,-8,nt
COc1cc(CNCCc2ccccc2)cc(Br)c1OCC(=O)Nc1ccccc1C,-23,-20,4,25,8,23,nt
COc1cc(C2NC(=O)NC(C)=C2C(=O)OC(C)(C)C)ccc1OCC(N)=O (stereo unspecified),nt,9,12,5,1,1,nt
